The list is not random: actives were taken first. Their share in the collection is about 1.2%.
RGS8-Gao: regulators of human RGS8-Galphao interaction; P09471; multiplexed bead flow cytometry, RGS8-Galphao binding; actives lie on both sides; response (percent of control binding), % at 10 µM; hit rate 0.34% among 220,000; AID 1423; in the data active = response below about 60% or above about 140%; inactive = in between;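 note: Galphao activated as the GDP aluminium fluoride complex binding bead-coupled RGS8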
Target sequence (P09471 whole entry, looked up): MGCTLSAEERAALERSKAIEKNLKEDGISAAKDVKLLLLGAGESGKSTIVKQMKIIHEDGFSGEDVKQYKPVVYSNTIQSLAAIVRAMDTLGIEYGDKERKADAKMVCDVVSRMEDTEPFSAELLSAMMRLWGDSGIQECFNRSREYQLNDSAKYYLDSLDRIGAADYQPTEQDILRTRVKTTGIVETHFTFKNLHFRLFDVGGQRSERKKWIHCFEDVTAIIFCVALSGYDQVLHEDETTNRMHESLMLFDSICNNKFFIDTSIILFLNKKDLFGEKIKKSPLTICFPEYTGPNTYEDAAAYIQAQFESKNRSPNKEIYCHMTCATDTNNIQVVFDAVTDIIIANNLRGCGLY
RGS16-Gao: regulators of human RGS16-Galphao interaction. O15492+P09471. bead-based flow cytometry RGS16-Galphao binding, fluorescence; actives lie on both sides. binding response (% of control), % at 10 µM. hit rate 0.38% among 220,000. AID 1441;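 note: Galphao activated by GDP with aluminum fluoride before binding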
Target sequence (O15492 whole entry, looked up): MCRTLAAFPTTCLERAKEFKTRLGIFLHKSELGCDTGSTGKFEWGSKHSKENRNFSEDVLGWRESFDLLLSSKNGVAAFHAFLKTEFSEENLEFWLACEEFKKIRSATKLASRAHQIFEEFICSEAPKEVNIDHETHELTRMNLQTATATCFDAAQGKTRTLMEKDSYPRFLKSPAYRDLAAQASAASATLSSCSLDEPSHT
Target sequence (P09471 whole entry, looked up): as the sequence (P09471 whole entry, looked up) above
RGS7-Gao: regulators of human RGS7-Galphao interaction; P09471; hit rate 0.35% among 220,000; AID 1439; Multiplexed bead flow cytometry, RGS7-Galphao binding; actives lie on both sides; binding response (% of control), % at 10 µM; in the data active = binding response below about 49% or above about 150%; inconclusive = no clear call, values can overlap the other calls; inactive = in between;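 note: fluorescent Galphao held in activated GDP-AlF4 state binding bead-coupled RGS7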
Avidin fluor: avidin bead compound fluorescence profile; Avidin beads, compound fluorescence 488/530 nm, flow cytometry; stronger effect = higher value; fluorescence (KMESF) at 10 µM; hit rate 0.38% among 220,000; AID 1775; in the data active = fluorescence above about 47
GSH fluor: compound fluoresces at 488/530 nm on GSH beads; GSH beads flow cytometry, compound fluorescence 488/530 nm; stronger effect = higher value; fluorescence (KMESF) at 10 µM; hit rate 0.25% among 190,000; AID 1776; in the data active = fluorescence above about 89;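 note: glutathione beads carrying GST-tagged Bcl family fusion proteins plus one bare bead set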
RGS4-Gao reg: human RGS4-Galphao interaction regulation. P09471. Multiplexed bead flow cytometry, RGS4-Galphao binding; actives lie on both sides. binding response (% of control), % at 10 µM. hit rate 0.33% among 220,000; in the data active = binding response below about 49% or above about 150%; inactive = in between;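 note: fluorescent Galphao activated with aluminum fluoride binding bead-coupled RGS4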
RGS4-Gao HTS: RGS4-Galphao interaction regulator (human); multiplexed bead flow cytometry, RGS–Galpha-o binding; hit rate 99% among 1,600; shares compounds with RGS16-Gao; RGS4–Galpha-o binding response, % at 10 µM;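 note: fluorescently labeled Galpha-o bound to GDP with aluminium fluoride binding biotinylated RGS beads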
Avidin counter: interferes with biotinylated probe binding to avidin beads; streptavidin beads, fluorescein-biotin binding, flow cytometry; AID 1783; shares compounds with RGS16-Gao; inhibition, % at 10 µM; 1,700 tested, under 10 active;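 active = inhibition above 50%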;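 note: median green fluorescence of gated singlet beads compared with DMSO control wells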
RGS8-Gao single: RGS8-Galphao interaction regulation, single point confirmation; bead-based flow cytometry RGS8-Galphao binding, fluorescence; actives lie on both sides; shares compounds with RGS16-Gao; hit rate 3% among 1,700; binding response (% of control), % at 10 µM; AID 1836; in the data active = binding response below about 72% or above about 130%; inactive = in between;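 note: Galphao activated as GDP AlF4 complex before binding bead RGS8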
RGS7-Gao single: confirmation of regulators of human RGS7-Galphao interaction; bead-based flow cytometry RGS7-Galphao binding; actives lie on both sides; shares compounds with RGS16-Gao; response (percent of control binding), % at 10 µM; AID 1837; hit rate 7.8% among 1,700; in the data active = response below about 75% or above about 130%; inactive = in between;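 note: fluorescent Galphao activated with GDP and aluminum fluoride binding bead-coupled RGS7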
RGS16-Gao conf: RGS16-Galphao interaction regulation, single point confirmation | shares compounds with RGS16-Gao | bead-based flow cytometry, RGS16-Galphao binding; actives lie on both sides | response (% of control binding), % at 10 µM | hit rate 4% among 1,700 | AID 1838; in the data active = response below about 74% or above about 130%; inactive = in between;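 note: Galphao activated as the GDP aluminium fluoride complex binding bead-coupled RGS16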
RGS4-Gao confirm: RGS4-Galphao interaction regulation, single point confirmation. RGS4-Galphao binding, multiplexed bead flow cytometry; actives lie on both sides. shares compounds with RGS16-Gao. AID 1840. binding response (% of control), % at 10 µM. hit rate 4% among 1,700; in the data active = binding response below about 74% or above about 130%; inactive = in between
RGS19-Gao single: RGS19-Galphao interaction regulation, single point confirmation. shares compounds with RGS16-Gao. bead-based flow cytometry RGS19-Galphao binding; actives lie on both sides. response (percent of control binding), % at 10 µM. hit rate 5% among 1,700. AID 1841; in the data active = response below about 50% or above about 160%; inactive = in between
Hits are given with their value; n = inactive; u = inconclusive; x = no result given; [ ] = remark or other dose. Unless noted, the rule behind the calls is not given here.

SMILES	RGS8-Gao	RGS16-Gao	RGS7-Gao	Avidin fluor	GSH fluor	RGS4-Gao reg	RGS4-Gao HTS	Avidin counter	RGS8-Gao single	RGS7-Gao single	RGS16-Gao conf	RGS4-Gao confirm	RGS19-Gao single
Cc1c(NC(=O)COC(=O)COc2ccc(Nc3ccccc3)cc2)c(=O)n(-c2ccccc2)n1C	140[activator]	n	155[activator]	n	n	n	143	x	x	x	x	x	x
COc1ccc(CNC(=O)C2CSC(c3ccc(OC)cc3)N2C(C)=O)cc1 (stereo not drawn)	n	n	216.6[activator]	123	n	n	105.7	n	n	n	n	n	n
O=C(Nc1cccnc1)OC1CCCC1	n	n	n	n	n	n	x	x	x	x	x	x	x
NC1=NC(=O)CC(C(=O)NCCc2ccccc2)S1 (stereo not drawn)	3.8	-73.1	-28.9	x	n	-81.9	x	n	n	160.9[activator]	129.5[activator]	137.2[activator]	325.6[activator]
Clc1ccc(-n2cc(COCc3ccccc3)nn2)cc1	n	n	n	n	n	n	x	x	x	x	x	x	x
COc1ccc(CN(C)C2c3ccccc3-c3ccccc32)cc1	n	186.4[activator]	n	n	n	n	113.9	n	n	n	n	n	n
Oc1cc2c(cc1O)C1c3ccc(O)c(O)c3OCC1(O)C2 (stereo not drawn)	19.5	3.4	32.0	n	n	n	67.2	x	x	x	x	x	x
COc1ccc(Cn2c(=O)[nH]c3cc(C(=O)NCCCOC(C)C)ccc3c2=O)cc1	n	n	n	n	n	n	x	x	x	x	x	x	x
O=C(CSc1nnc(CNc2ccccc2)o1)N1CCc2ccccc21	n	n	n	n	n	n	x	x	x	x	x	x	x
CC(=O)Oc1ccc2oc(C)c(C(=O)N3CCOCC3)c2c1	n	n	n	n	n	n	x	x	x	x	x	x	x
CN=c1scc(-c2cccs2)n1/N=C/c1ccc(O)c(O)c1O	n	n	n	n	n	n	x	x	x	x	x	x	x
COc1ccccc1NC(=O)C1=C(C)NC(=O)NC1c1ccccc1F (stereo not drawn)	n	n	n	n	n	n	x	x	x	x	x	x	x
COc1ccc(C(=O)Nc2cc(C(C)=O)c(C)oc2=O)cc1	n	n	u	n	n	n	x	x	x	x	x	x	x
O=C(Nc1ccccc1F)c1ccc(COc2ccc(Cl)cc2Cl)o1	n	n	n	n	n	n	x	x	x	x	x	x	x
COc1ccc(/C=C/c2nnc(NC(C)=O)s2)cc1	n	n	u	n	x	157.6[activator]	x	n	n	n	n	n	n
O=C(CN1CCOCC1)Nc1ccccc1-c1ccccc1	n	n	n	n	n	n	x	x	x	x	x	x	x
CCCCCCC(=O)Nc1nnc(CC)s1	n	n	n	n	n	n	x	x	x	x	x	x	x
O=C(COC(=O)CSc1ccc2ccccc2c1Br)NC1CC1	n	n	n	n	n	n	x	x	x	x	x	x	x
CCOC(=O)c1sc(NC(=O)Nc2ccc(F)cc2)nc1C	n	25	n	n	n	n	91	n	n	n	n	n	n
CCNc1ccc(S(=O)(=O)N(C)C)cc1NCC(=O)Nc1ccccc1F	n	n	n	n	n	n	x	x	x	x	x	x	x
CCS(=O)(=O)c1cc([N+](=O)[O-])c(Sc2ccccc2NC(C)=O)s1	21	9.3	u	n	x	17	x	n	63	n	58	n	10
CC(C)NS(=O)(=O)c1ccc(OCC(=O)Nc2ccc3c(c2)OCO3)cc1	38.6	n	31.3	n	n	38.3	x	n	n	n	n	n	n
Clc1ccc(-n2nnc(-c3cccnc3)n2)cc1Cl	53.2	n	43.3	n	n	46.8	x	n	n	n	n	n	n
CCOc1ccc2c(c1)n(CO)c(=S)n2CO	n	n	176[activator]	104	n	n	112	n	n	n	n	n	n
CC1=C(C(=O)OC(C)C)C(c2cccc(F)c2)N2C(=O)C(C)SC2=N1 (stereo not drawn)	x	x	x	x	n	x	x	n	n	n	n	n	n
SMILES	RGS8-Gao	RGS16-Gao	RGS7-Gao	Avidin fluor	GSH fluor	RGS4-Gao reg	RGS4-Gao HTS	Avidin counter	RGS8-Gao single	RGS7-Gao single	RGS16-Gao conf	RGS4-Gao confirm	RGS19-Gao single
CCCCN(C)C1=CC2=CC(=C(C#N)C#N)CCC2CC1 (stereo not drawn)	n	n	164[activator]	68	n	n	147	n	n	206[activator]	157[activator]	154[activator]	293[activator]
CC(=O)OCC(=O)C1(O)CCC2C3CCC4=CC(=O)C=CC4(C)C3C(O)CC21C (stereo not drawn)	n	n	u	n	x	n	x	x	x	x	x	x	x
COc1cc2c3c(c1OC)C1(C=CC(=O)C=C1)CC3N(C(=O)CCC(=O)O)CC2 (stereo not drawn)	n	n	u	n	x	n	x	x	x	x	x	x	x
Cc1ccc(S(=O)(=O)NC(=O)Nc2ncc3c(n2)CC(c2ccco2)CC3=O)cc1 (stereo not drawn)	n	13.9	n	n	n	n	78.6	n	n	n	n	n	n
CCOc1ccc(-c2nn(-c3ccccc3)cc2/C=C2\SC(N)=NC2=O)cc1C	12.4	1.8	15.8	n	n	22.4	x	n	n	n	n	n	n
N#C/C(=C/c1ccc(N2CCOCC2)o1)C(=O)Nc1ccccc1	n	n	198.2[activator]	55	n	159.0[activator]	x	n	n	n	n	n	n
Cc1nn(CCCC(=O)N2CCN(c3ccc(F)cc3)CC2)c(C)c1[N+](=O)[O-]	17.8	14.6	19.3	n	n	25.4	x	n	n	n	n	n	n
Cc1ccc(NC(=O)CN2C(=O)S/C(=C\C(=O)Nc3ccc(Cl)cc3)C2=O)cc1	n	8.0	n	n	n	n	79	n	n	n	n	n	n
Cc1cccc(OC(C)C(=O)N(Cc2cccs2)C2CCS(=O)(=O)C2)c1C (stereo not drawn)	n	-15.6	n	n	n	n	69.4	n	n	n	n	n	n
Cc1c(Cl)cccc1NC(=O)CNCc1ccccc1F	n	n	n	n	n	n	x	x	x	x	x	x	x
CCc1ccccc1NCC(=O)Nc1ccc(Cl)c(C(F)(F)F)c1	n	20.1	n	n	n	n	93.9	n	n	n	n	n	n

High-throughput results deposited in PubChem by NMMLSC.
